Sampled rows, rich in hits. Any-hit rate of the full collection: about 19%.
HT1080NT lethal = kills 2HG-producing HT-1080-NT fibrosarcoma cells; AID 686970; 360,000 compounds, 1.6% hits; HT-1080-NT fibrosarcoma viability, CellTiter-Glo ATP luminescence, 48 h; Potency, µM (top dose mostly 46.1 µM), actives largely listed as cytotoxic;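 note: NT is the 2HG producing partner of a matched IDH1 knockdown line; nearly all actives have a fitted effect of over 55% in size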
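Viability of the 2HG-overproducing fibrosarcoma line after 48 hours of compound exposure at 37 degrees C was determined by luminescence with CellTiter-Glo, and concentration-effect curves were then fitted and categorized.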
TDP1 cell CPT = growth inhibition of DT40 Tdp1-/-;hTDP1 cells with camptothecin (screen for TDP1 inhibitors) | 420,000 compounds, 12% hits | Potency, µM (doses to about 46.2 µM), hits mostly inhibitors | chicken DT40 Tdp1-/-;hTDP1 cells + 20 nM CPT, ATP luminescence, 48 h; note: nearly all actives have a fitted effect of over 55% in size
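Chicken DT40 Tdp1-/- cells stably complemented with human TDP1 were seeded at 400 cells/well in medium containing 20 nM camptothecin, exposed to pin-transferred compounds, and grown at 37 °C for at least 48 hr. Viability was read as ATP luminescence.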
ELG1 DNA repair = inhibitors of ELG1-dependent DNA repair in HEK293T cells; HEK293T ELG1-luciferase reporter, luminescence, 16 h; DNA damage induced by 5-fluorouridine; Potency, µM (top dose mostly 46.1 µM), most hits filed as inhibitors; 330,000 compounds, 2.3% hits; AID 504467; note: nearly all actives have a fitted effect of over 55% in size
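In this reporter screen, reduction of luminescence relative to DMSO vehicle indicated activity. Compounds and 5-fluorouridine were added together to 2,000 cells per well, incubated for 16 hr at 37 °C, then developed with ONE-Glo.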
TDP1 cell noCPT = qHTS for Inhibitors of human tyrosyl-DNA phosphodiesterase 1 (TDP1): qHTS in cells in absence of CPT. 420,000 compounds, 15% hits. DT40 Tdp1-/- hTDP1 cells, no CPT, ATP luminescence, 48 h. AID 686978, 2013. Potency, µM (highest dose often 46.2 µM), most hits filed as inhibitors; note: nearly all actives have a fitted effect of over 55% in size
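No-CPT arm: Tdp1-/-;hTDP1 DT40 cells (400/well) plus compounds, incubated ≥48 hr at 37 °C. Readout CellTiter-Glo luminescence.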
IL1B secr inh = inflammasome signaling inhibition, IL-1 beta readout; THP-1 LPS/ATP IL-1B secretion, AlphaLISA, 16 h; active compounds read low; activity change, % at 57.5 µM; AID 743279; 360,000 compounds, 4.7% hits; in the data active = activity change below about -50%; inconclusive = mostly about -30% to -49%
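Secreted IL-1B measured by AlphaLISA bead assay after 16 h compound exposure of THP-1 cells; compounds (final up to 57.5 uM) added 1 h before LPS (250 ng/mL) and ATP (1.25 mM) stimulation; lower signal means less secretion.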
HT1080 IDH1KD tx = kills HT-1080 cells with IDH1 knockdown | HT-1080 IDH1 knockdown viability, ATP luminescence, 48 h | Potency, µM (highest dose often 46.1 µM), actives largely listed as cytotoxic | 360,000 compounds, 2% hits
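Cytotoxicity counter-line: IDH1KD HT-1080, 48 h, CellTiter-Glo. Curves classed by r2, magnitude and activity.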
A number is an active result; n = inactive; u = inconclusive; x = no result given; [ ] = another dose, or the depositor's remark. Unless noted, calls come from the whole dose curve; as a rule, active = well fitted curve in the direction sought with a large enough effect; inconclusive = small, poorly fitted or top-dose-only effect, or another doubt; inactive = no such curve, though single readings can be large; an effect the other way counts as inactive or inconclusive.

SMILES	HT1080NT lethal	TDP1 cell CPT	ELG1 DNA repair	TDP1 cell noCPT	IL1B secr inh	HT1080 IDH1KD tx
CN(C(=O)Cn1cc(C(F)(F)F)cc(Cl)c1=O)C1CCS(=O)(=O)C1 (stereo not drawn)	n	n	n	n	n	n
O=C(COC(=O)C1COc2ccccc2O1)c1ccccc1 (stereo not drawn)	n	n	x	n	n	n
Cc1ncc2c(c1CNS(=O)(=O)c1cccs1)CCN(C(=O)/C=C/c1cc(F)cc(F)c1)C2	x	n[9.04 µM]	x	23µM	x	x
CC1CCC(NC(=O)c2cccc(S(=O)(=O)N3CCOCC3)c2)CC1 (stereo not drawn)	n	n	x	u	n	n
O=C(c1cnc(N2CCN(c3ncccn3)CC2)c2ccccc12)N1CCN(c2ccccn2)CC1	n	u	u	u	-66	n
COc1ccc(-n2cc3c(c2-c2cccc(Br)c2)c(=O)n(C)c(=O)n3C)cc1OC	x	21µM	x	13µM	x	x
O=C(C1CCC1)N1CCc2cc(S(=O)(=O)NCCN3CCN(c4ccccc4F)CC3)ccc21	n	u	u	23µM	n	n
Cc1ccc(/C=C/C(=O)Nc2nc3ccccc3[nH]2)cc1	n	13µM	u	u	n	n
Cc1ccc(-c2csc(NC(=O)c3cccc([N+](=O)[O-])c3)n2)cc1	n	n	n	n	n	n
CCC(C)NC(=O)CCn1ccc2cc(S(=O)(=O)N3CCCC3)ccc21 (stereo not drawn)	n	n	n	n	n	n
CCOc1ccccc1NC(=O)Cn1c(=O)n(CCC(=O)NCc2ccc3c(c2)OCO3)c(=O)c2ccccc21	x	u	x	12µM	x	x
O=[N+]([O-])c1ccc(N=Nc2ccc(O)cc2O)cc1	18µM	u	n	n	-92	5.8µM
COc1ccc(Nc2nc(-c3sc(C)nc3C)cs2)cc1	5.17µM	1.16µM	n	1.16µM	n	3.66µM
O=C(Nc1ccc2c(c1)OCO2)c1cc(-c2ccncc2)nc2ccccc12	18.4µM	u	n	14.6µM	n	18.4µM
CCOC(=O)C1=C(CC)Nc2ccccc2N=C1NC(=O)c1cc(S(=O)(=O)N2CCOCC2)ccc1C	n	u	n	n	u	n
O=C(NCC1CCC2(CCN(Cc3cccc(-c4ccco4)c3)CC2)O1)c1ccccc1 (stereo not drawn)	x	n[9.04 µM]	x	n	x	x
CCCc1c(C(=O)N/N=C/c2ccncc2)nnn1-c1nonc1N	n	n	n	n	n	n
CCOC(=O)c1nc(Nc2ccc(C(=O)O)cc2)c2ccccc2n1	n	n	n	n	n	n
COC(=O)c1ccc(C2Nc3c(C)cccc3-c3cc(C)nn32)cc1 (stereo not drawn)	x	u	x	16.4µM	x	x
CCN(CC)CCCNC(=O)c1ccc2c(c1)N(Cc1c(F)cccc1Cl)C(=O)c1ccccc1S2	x	u	x	15µM	x	x
CSc1ccc(CN2CCOc3ccc(CN4CCCCC4CO)cc3C2)cc1 (stereo not drawn)	x	n[9.04 µM]	x	u	x	x
COc1ccc(NC(=O)C2CCCN2S(=O)(=O)c2ccc3c(c2)CCC(=O)N3)c(OC)c1 (stereo not drawn)	n	13µM	n	16µM	n	n
CC(C)N(C(=S)NCc1ccccc1)c1ccccc1	n	n	n	n	-50.2	n
C=CCn1c2ccccc2c2nnc(SCCCn3c(=O)[nH]c4ccccc43)nc21	u	u	u	13µM	-79	16µM
CN(c1ccccc1)S(=O)(=O)c1nnc(NC(=O)C2CCCCC2)s1	n	n	n	n	n	n
SMILES	HT1080NT lethal	TDP1 cell CPT	ELG1 DNA repair	TDP1 cell noCPT	IL1B secr inh	HT1080 IDH1KD tx
CC(=O)c1c(C)n(CCc2ccc(Cl)cc2)c2ccc(O)cc12	n	n	n	n	n	n
CC(NC(=O)Cn1cc(C(F)(F)F)ccc1=O)c1ccc(F)cc1 (stereo not drawn)	n	n	n	n	n	n
OCc1ccccc1SSc1ccccc1CO	u	2.3µM	x	3.3µM	-99	u
O=C(CNC(=O)N1CC(=O)Nc2ccccc21)NCc1cccc(Cl)c1	n	n	n	n	n	n
O=C(/C=C/c1ccc(S(=O)(=O)N2CCOCC2)cc1)NCc1ccc(Cl)cc1	n	u	n	18µM	-62	n
Cc1cccc(CCNC(=O)CCc2c(C)nc3c(c(C)nn3-c3ccccc3)c2C)c1	x	12µM	x	15µM	x	x
CN(Cc1ccc(Cl)cc1)C(=O)CCl	u	2.31µM	u	2.59µM	-103.4	16.4µM
Nc1ccc(/C=C/c2cc(Cl)nc3ccccc23)cc1	x	4µM	x	4µM	x	x
O=C1c2ccccc2S(=O)(=O)c2cc(C(=O)N3CCC(N4CCCC4)CC3)ccc21	n	n	x	n	n	n
COc1cccc(NC(=O)C(=O)NCCC2CCCCN2S(=O)(=O)c2cccs2)c1 (stereo not drawn)	n	u	u	16.4µM	n	n
CCOC(=O)C1=NOC2(C1)C(=O)Nc1ccc(OC)cc12 (stereo not drawn)	n	n	x	n	n	n
C1=Cc2ccccc2/C1=C/c1ccc2c(c1)OCO2	x	n	x	n	x	x
CCOC(=O)[C@]12CCC=C1N(Cc1ccccc1)C(=O)[C@H](CC(=O)NCc1ccc(OC)c(OC)c1)C2	n	u	x	u	n	n
Cc1cc(C)cc(C(=O)NCCc2csc(-c3ccc(C(F)(F)F)cc3)n2)c1	x	u	x	21µM	x	x
Brc1ccc(C2=CSC3=NCCN23)cc1	n	n	n	u	n	n
COc1ccc(-c2nc3ccc(Br)cn3c2Cc2cccc(Cl)c2)cc1OC	u	u	x	20.6µM	u	u
c1ccc(Cn2ncc3c(N4CCCCC4)ncnc32)cc1	n	u	n	u	n	n
Cc1onc(-c2ccccc2Cl)c1C(=O)O/N=C(\N)c1ccc([N+](=O)[O-])o1	u	18.4µM	n	23.1µM	n	n
Cc1onc(-c2ccccc2)c1C(=O)N/N=C/c1cc(Br)c(Br)o1	n	u	n	u	-93	u
CCCc1nnc(-c2cc(OC)c(OC)c(OC)c2)o1	n	u	n	n	n	n
COc1ccc(OCCN2CCC(C(=O)NC(c3ccccn3)c3ccccc3OC)CC2)cc1 (stereo not drawn)	n	u	x	n	n	n
CN(C)c1ccc(-c2ccc3ccccc3n2)cc1	x	n	x	n	x	x
COc1ccc(C(=O)NNc2ncnc3c2cnn3-c2ccccc2)cc1	x	n	x	n	x	x
CCc1nc2c(OCc3cc(Cl)cc(Cl)c3)cccn2c1N(C)C(=O)c1ccc(OC)cc1	u	18.4µM	x	16.4µM	u	u
CCOc1ccc(NC(=O)N2CCC(n3nnc4cc(C)ccc43)CC2)cc1	n	u	u	u	n	n
COc1ccc(NC(=O)NNC(=O)c2cc(C3CC3)nc3ccccc23)c(OC)c1	n	n	13µM	n	n	n
CC1(C)CC(=O)C(=Cc2cn(-c3ccccc3)nc2-c2ccc(Cl)cc2)C(=O)C1	n	9.2µM	u	20.6µM	n	u

Source: PubChem BioAssay (National Center for Advancing Translational Sciences (NCATS))
